Assay outcomes (PubChem)
In the library only some 5.3% were active in any assay of this set; here they are far more common.
JMJD2A Tudor = qHTS Assay for Inhibitors of JMJD2A-Tudor Domain; Lysine-specific demethylase 4A (Homo sapiens), O75164; AlphaScreen JMJD2A-Tudor / H3K4me3 peptide binding; Potency, µM (top dose mostly 114 µM), for inactives: at the top dose activity change, negative = inhibition, actives largely listed as inhibitors; 390,000 tested, 4.4% active; further: potency means the concentration at half of the fitted maximal effect; on the % scale 0 is the no-effect control and ±100 the full control effect; nearly all actives have a fitted effect of over 50% in size
BAZ2B block = qHTS Assay for Inhibitors of BAZ2B; Bromodomain adjacent to zinc finger domain protein 2B (Homo sapiens), Q9UIF8; AlphaScreen BAZ2B-H3K14Ac peptide displacement; Potency, µM (doses to about 114 µM), for inactives: at the highest dose activity change, negative = inhibition, most hits filed as inhibitors; 360,000 tested, 4.4% active; AID 504333, 2011; further: potency means the concentration at half of the fitted maximal effect; on the % scale 0 is the no-effect control and ±100 the full control effect; nearly all actives have a fitted effect of over 60% in size
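AlphaScreen displacement of biotin-H3(5-23)K14Ac peptide (50 nM final) from BAZ2B (50 nM final) in PBS pH 7.4, 0.01% Tween-20; complex preformed 30 min RT, then compounds (top 110 uM) 30 min RT, beads 20 min dark.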
HP1b chromo inh = HTS for Inhibitors of HP1-beta Chromodomain Interactions with Methylated Histone Tails; Potency, µM (doses to about 114 µM), for inactives: at the highest dose activity change, negative = inhibition, usual class: inhibitors; AlphaScreen HP1-beta / biotin-H3K9me3 peptide binding; 390,000 tested, 0.56% active; AID 540317, 2011; further: potency means the concentration at half of the fitted maximal effect; nearly all actives have a fitted effect of over 70% in size
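AlphaScreen: HP1-beta (50 nM) preformed 30 min with biotin-H3(1-18)K9me3 peptide (50 nM) in PBS pH 7.4, 0.01% Tween-20. Compound added for 30 min at RT, then streptavidin donor/nickel chelate acceptor beads (10 ug/mL) for 30 min.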
CtBP-E1A blk = qHTS Assay for Inhibitors of the CtBP/E1A Interaction; activity change, % (concentration not given with the values); AID 651724, 2012; 340,000 tested, 0.49% active; AlphaScreen GST-E1A/His-CtBP binding, 1536-well; hits give low values; in the data active means activity change below about -65%; inconclusive means mostly about -30% to -63%; further: on the % scale 0 is the no-effect control and ±100 the full control effect
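Steps: dispense buffer (Tris pH 8.0, NaCl 300 mM, TCEP 1 mM, BSA, Tween 20); add 5X protein mix (GST-E1A, His-CtBP, 125 nM each); pin 23 nL compound; 2 h at 37 °C, dark; add 5X beads (50 ug/mL); 1 h; read.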
Six1-Eya2 blk = qHTS Assay for Inhibitors of the Six1/Eya2 Interaction; activity change, % (test concentration not listed); AlphaScreen GST-Six1/His-Eya2 binding, biochemical; hits give low values; 360,000 tested, 0.56% active; Homeobox protein SIX1 (Homo sapiens) + Protein phosphatase EYA2 (Homo sapiens), …; in the data active means activity change below about -65%; inconclusive means mostly about -30% to -63%; further: on the % scale 0 is the no-effect control and ±100 the full control effect
Target sequence (O00167 whole entry, looked up): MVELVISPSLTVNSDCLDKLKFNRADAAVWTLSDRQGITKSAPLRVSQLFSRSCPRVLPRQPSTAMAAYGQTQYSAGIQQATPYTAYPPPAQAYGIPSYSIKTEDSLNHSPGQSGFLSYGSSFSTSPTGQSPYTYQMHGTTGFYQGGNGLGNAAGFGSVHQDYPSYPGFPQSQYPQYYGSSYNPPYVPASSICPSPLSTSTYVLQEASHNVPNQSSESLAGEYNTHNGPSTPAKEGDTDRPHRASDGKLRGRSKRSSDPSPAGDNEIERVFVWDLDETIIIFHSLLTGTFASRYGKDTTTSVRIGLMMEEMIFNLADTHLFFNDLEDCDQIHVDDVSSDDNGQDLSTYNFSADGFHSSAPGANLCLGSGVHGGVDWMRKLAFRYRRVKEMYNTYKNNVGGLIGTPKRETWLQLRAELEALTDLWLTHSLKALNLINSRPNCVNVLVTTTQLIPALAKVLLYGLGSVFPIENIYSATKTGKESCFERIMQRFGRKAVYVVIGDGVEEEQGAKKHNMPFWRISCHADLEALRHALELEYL
Target sequence (Q15475 whole entry, looked up): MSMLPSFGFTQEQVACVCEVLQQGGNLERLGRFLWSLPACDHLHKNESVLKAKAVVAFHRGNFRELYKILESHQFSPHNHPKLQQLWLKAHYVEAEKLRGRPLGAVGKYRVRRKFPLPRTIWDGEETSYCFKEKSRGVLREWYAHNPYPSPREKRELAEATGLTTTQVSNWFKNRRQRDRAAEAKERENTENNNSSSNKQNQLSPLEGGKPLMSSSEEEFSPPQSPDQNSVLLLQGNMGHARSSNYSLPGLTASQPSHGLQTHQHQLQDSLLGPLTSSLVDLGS
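Homogeneous AlphaScreen proximity assay pairing GST-Six1 with His-tagged Eya2 (added as 5X mix: 250 nM and 500 nM) in 50 mM Tris pH 8.0, 300 mM NaCl, 1 mM TCEP. Glutathione donor and nickel acceptor beads; 1 h, 37 °C, dark.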
TDP1 block = qHTS Assay for Inhibitors of Tyrosyl-DNA Phosphodiesterase (TDP1); Tyrosyl-DNA phosphodiesterase 1 (Homo sapiens), Q9NUW8; recombinant TDP1, AlphaScreen DNA substrate cleavage; Potency, µM (doses to about 130 µM), for inactives: top-dose activity change, negative = inhibition, most hits filed as inhibitors; 350,000 tested, 0.28% active; further: potency means the concentration at half of the fitted maximal effect; on the % scale 0 is the no-effect control and ±100 the full control effect; nearly all actives have a fitted effect of over 40% in size
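Compounds were preincubated with Tdp1 (1 nM final) for 15 min at room temperature before substrate (15 nM final) started a 5 min reaction; beads (10 ug/ml final) were then added for 10 min before AlphaScreen detection.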
Numbers without * were called inactive; ? = inconclusive; · = no result given; [ ] = dose if it differs, or a comment. Unless noted, the call rests on the fitted dose curve; in most records, active means well fitted inhibition curve with a large enough effect; inconclusive means small, poorly fitted or top-dose-only effect; inactive means no such curve, though single readings can be large or run the other way.

SMILES	JMJD2A Tudor	BAZ2B block	HP1b chromo inh	CtBP-E1A blk	Six1-Eya2 blk	TDP1 block
CC1CN(C(=O)CCc2cc(C(C)(C)C)c(O)c(C(C)(C)C)c2)CC(C)O1 (stereo unspecified)	-12%	1%	52%	2	7	3%
O=C(O)c1ccccc1-c1ccccc1C(=O)Nc1ccc2oc(=O)c3ccccc3c2c1	·	·	·	-6	?	·
Cc1ccc(OCCCCCCN2CCNCC2)c(Br)c1	-27%	·	-2%	-19	-5	·
Cc1ccc(-n2cccc2/C=C2/C(=N)N3C(=NC2=O)SN=C3S(C)(=O)=O)cc1Cl	45µM*	45µM*	-35%	-2	-2	2%
Cc1cccc(Nc2nc(N)c([N+](=O)[O-])c(N3CCCC(C)C3)n2)c1 (stereo unspecified)	40µM*	40µM*	-37%	-20	-20	5%
O=C(O)Cn1c(=S)sc2ccccc21	-5%	89µM*	24%	13	5	-4%
COCc1nnc(NC(=O)c2ccc(S(=O)(=O)N3CCCc4ccccc43)cc2)o1	-18%	?	8%	-8	-2	9%
CCOc1ccc2nc(SCC(=O)NCc3ccccc3)[nH]c2c1	-5%	6%	24%	-3	-6	·
COc1ccc(C(C#N)=C2C=CC(=NO)C=C2)cc1	16µM*	14µM*	40µM*	-9	-1	10%
COc1ccc(-c2ccc(C(=O)NCc3ccc(N(C)C)cc3)c3occc23)c(C)c1	·	·	·	-66*	-65*	·
c1cn(CCCNC2=NCCCCC2)cn1	-28%	50µM*	27%	0	-3	6%
COC(=O)CSCc1nc(-c2ccc(C(=O)OC)cc2)oc1C	4%	0%	41%	·	·	-1%
CCOc1ccc(CCNC(=O)CCCn2nc(C)c3sc4ccccc4c3c2=O)cc1	-7%	-13%	0%	·	·	9%
CC(C)CSC1=NSC2=NC(=O)/C(=C\c3coc4ccccc4c3=O)C(=N)N12	-24%	79µM*	19%	-5	4	9%
COc1cc(/C=N/NC(=O)[C@H](Cc2c[nH]c3ccccc23)NC(=O)OCC(C)C)cc([N+](=O)[O-])c1O	?	40µM*	-17%	-25	?	4%
COc1ccc(NC(=O)CN(C)C(=O)c2ccc(N3CCCCC3)c([N+](=O)[O-])c2)cc1	-34%	?	-18%	-10	-8	5%
O=[N+]([O-])c1cc(CN2CCCC2)c2cccnc2c1O	13µM*	5µM*	?	-1	-79*	3.5µM*
Cc1ccc(OCC(=O)Nc2ccc3nc(SCCOc4ccccc4)sc3c2)cc1	-11%	-11%	30%	·	·	-6%
N#C/C(=N\Nc1ccc(Cl)cc1)C(N)=S	?	?	-31%	-8	-10	9%
COc1ccc(-c2n[nH]c(=S)n2-c2cc(OC)ccc2OC)cc1	10µM*	-16%	-11%	4	-2	·
C#CCOCCOCCOCCNc1nc(N2CCN(C(=O)[C@H](Cc3ccc(O)cc3)n3cc([C@@H](N)C(C)CC)nn3)CC2)nc(N2CCN(C(=O)[C@H](Cc3cc4ccccc4[nH]3)n3cc([C@@H](N)C(C)CC)nn3)CC2)n1 (stereo partly specified)	45µM*	28µM*	-30%	?	-26	8%
CC(C)c1cnc2c(c1SCC(=O)N1CCCCC1)c(=O)n(C)c(=O)n2C	-5%	-10%	13%[57 µM]	·	·	8%
O=C(Nc1ccc(Oc2ccccc2)cc1)C1CCCO1 (stereo unspecified)	100µM*	7%	-2%	9	-2	2%
